Results with a measured potency or affinity are listed apart.
Key:
Klebsiella pneumoniae = conditions: Concentration 32 ug.mL-1; ASSAY_TEST Inhibition of Bacterial Growth; detection method Absorption (OD600); MEDIA CAMHB; plate type 384well; NBS; CORNING #3640; time 18 hr
Candida albicans = conditions: 32 ug/mL
Cryptococcus neoformans = conditions: Concentration 32 ug.mL-1; ASSAY_TEST Inhibition of Fungal Growth; detection method Resazurin; Absorption (OD600-OD570); plate type 384well; NBS; CORNING #3640

SMILES	Inhibition (Klebsiella pneumoniae)	Inhibition (Candida albicans)	Inhibition (Cryptococcus neoformans)
Cl.OCC1CCN(Cc2ccccc2)CC1	15.06%	1.47%	-2.26%
CC1(C)OS(=O)(=O)C2=C1NC(N)=C(C#N)C2c1ccccc1 (stereo unspecified)	11.24%	0.27%	-2.35%
CC(C)NNC(=O)Cc1c[nH]c2ccccc12	18.29%	-0.05%	-1.92%
C=C1CN(Cc2ccccc2)c2c(C#N)c(-c3ccccc3)c(C#N)c(=N)n21	17.58%	2.82%	-53.83%
Cc1[nH]nc2c1C(c1cccc([N+](=O)[O-])c1)C(C#N)=C(N)O2 (stereo unspecified)	18.43%	-0.54%	-0.61%
C#CCN(Cc1ccccc1)c1nc(N)c(C#N)c(-c2ccccc2)c1C#N	-5.74%	2.73%	-25.11%
COc1cc(CCC(N)=O)ccc1O	11.33%	-0.74%	-2.02%
CC(=O)Oc1ccc(C=C2N=C(C)OC2=O)cc1	7.96%	-1%	-2.97%
COc1ccc2cc(C3C4=C(CC(C)(C)CC4=O)Oc4nc5c(c(N)c43)CCCCC5)c(Cl)nc2c1 (stereo unspecified)	4.86%	23%	-4.18%
CCOC(=O)C1=C(C)Oc2nc3c(c(N)c2C1c1nccn1C)CCCCC3 (stereo unspecified)	6.14%	3.82%	-4.74%
Cc1ccc(C=C2N=C(c3ccccc3)OC2=O)cc1	9.43%	-0.14%	-5.42%
CCOC(=O)C1=C(C)OC(N)=C(C#N)C1c1ccc(F)cc1 (stereo unspecified)	13.44%	1.48%	-57.32%

Reference: ChEMBL document CHEMBL4513135, “CO-ADD screening of IQOG CSIS (Spain) compounds”
